Whole data set: some 16,000 sequences, median “Z-score” near -0.37, cut for the highest 2% near 3.2. The sample holds the highest values, similar sequences and a random draw of the others, so the mix is not that of the screen.
system: RBM10 RRM1-ZnF (GST-tagged construct); assay: RNAcompete 7-mer binding Z-score; higher = stronger binding preference
Experimental: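 RNAcompete: 20 pmol GST-tagged RBM10 RNA-binding constructs were incubated with a designed RNA pool of about 241,000 sequences up to 41 nt (1.5 nmol) on glutathione beads for 30 min at 4 °C and washed. Bound RNAs were identified by microarray hybridisation. Each RNA 7-mer is scored by a one-sided Z-score of its enrichment, computed over probes that contain the 7-mer within longer pool sequences.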

Compared with AUAUUAU, AGUUGCU is higher in “RNAcompete 7-mer binding Z-score” value: -0.402 for the first, -0.334 for the second.

First: UUGGUGU
Second: GGUGUGG
The “RNAcompete 7-mer binding Z-score” value of the first is lower: 1.51 for the first, 4.32 for the second.

Compared with UGUGUGG, UCGGUGU is lower in “RNAcompete 7-mer binding Z-score” value: 1.89 for the first, 0.524 for the second.

First: GGUGUGU
Second: UGGGUGU
The “RNAcompete 7-mer binding Z-score” value of the first is lower: 1.7 for the first, 3.53 for the second.

Compared with ACUCUAA, GCACCCU is higher in “RNAcompete 7-mer binding Z-score” value: -0.685 for the first, -0.496 for the second.

First: AAAUCCC
Second: GCAUUCA
The “RNAcompete 7-mer binding Z-score” value of the first is lower: -0.86 for the first, -0.396 for the second.

Going from CUGUUCU to UGUGGGC, the “RNAcompete 7-mer binding Z-score” value rises from -0.847 to 2.06.

Going from GGUGGGC to GCUGGGU, the “RNAcompete 7-mer binding Z-score” value falls from 3.3 to 2.3.

First: UCUGGGU
Second: UGUGGGG
The “RNAcompete 7-mer binding Z-score” value of the first is lower: 0.81 for the first, 3.96 for the second.

Compared with UGUGGGU, GGUGGGU is higher in “RNAcompete 7-mer binding Z-score” value: 3.46 for the first, 3.78 for the second.

Compared with UGUGGUG, GGUGGUC is higher in “RNAcompete 7-mer binding Z-score” value: 1.84 for the first, 2.06 for the second.

First: UGUGGUU
Second: GGUGGUU
The “RNAcompete 7-mer binding Z-score” value of the first is lower: 1.84 for the first, 2.61 for the second.

Going from UGUGGGA to CUAAUUG, the “RNAcompete 7-mer binding Z-score” value falls from 2.87 to -0.617.

First: UUGAACG
Second: ACCCACU
The “RNAcompete 7-mer binding Z-score” value of the first is higher: -0.139 for the first, -0.675 for the second.

Compared with GGAUGUA, GUUUGUG is lower in “RNAcompete 7-mer binding Z-score” value: 1.7 for the first, 0.865 for the second.

First: AUCUAAC
Second: AACCGGC
The “RNAcompete 7-mer binding Z-score” value of the first is lower: -0.681 for the first, -0.6 for the second.

Compared with AGUGUCC, GGACGUA is higher in “RNAcompete 7-mer binding Z-score” value: -0.604 for the first, 0.833 for the second.

Going from UUAUGAU to CUGAAUG, the “RNAcompete 7-mer binding Z-score” value rises from -0.353 to -0.285.

Compared with AGUGGGU, AGUGGUA is lower in “RNAcompete 7-mer binding Z-score” value: 3.49 for the first, 2.01 for the second.

First: AUUGGGA
Second: AGUGUGG
The “RNAcompete 7-mer binding Z-score” value of the first is lower: 2.83 for the first, 2.95 for the second.

First: GGUGGGA
Second: AGUGGGC
The “RNAcompete 7-mer binding Z-score” value of the first is higher: 4.26 for the first, 2.67 for the second.

First: GCUGGGA
Second: AGUGGGG
The “RNAcompete 7-mer binding Z-score” value of the first is lower: 2.03 for the first, 4.49 for the second.

Compared with GGUGGCA, CGUGGGU is higher in “RNAcompete 7-mer binding Z-score” value: 2.02 for the first, 2.81 for the second.

First: AGUGGGA
Second: ACUGGGU
The “RNAcompete 7-mer binding Z-score” value of the first is higher: 4.13 for the first, 2.06 for the second.

First: UCAUCCG
Second: CAGUGAG
The “RNAcompete 7-mer binding Z-score” value of the first is lower: -0.808 for the first, 0.706 for the second.

Compared with UUCUUUG, GCUGAAG is higher in “RNAcompete 7-mer binding Z-score” value: -0.659 for the first, 0.699 for the second.

Going from ACACUUG to UCUAUAC, the “RNAcompete 7-mer binding Z-score” value falls from -0.535 to -0.821.

Compared with CGUGGGG, CGUGGGA is lower in “RNAcompete 7-mer binding Z-score” value: 3.65 for the first, 2.33 for the second.

First: CGUGGGC
Second: AUUUAAG
The “RNAcompete 7-mer binding Z-score” value of the first is higher: 1.85 for the first, -0.298 for the second.

Going from UAGUCAU to GGGGAAC, the “RNAcompete 7-mer binding Z-score” value rises from -0.444 to 2.42.

Going from AGGGAAU to GGGGAAG, the “RNAcompete 7-mer binding Z-score” value rises from 3.05 to 4.31.

First: GGGGACG
Second: GGGGAAU
The “RNAcompete 7-mer binding Z-score” value of the first is lower: 2.55 for the first, 3.41 for the second.

Going from CGGGAAU to CGACUUC, the “RNAcompete 7-mer binding Z-score” value falls from 1.68 to -0.785.

Compared with CCCUUGC, GCCAGUA is higher in “RNAcompete 7-mer binding Z-score” value: -0.694 for the first, -0.288 for the second.

First: UGCCUCC
Second: UGGAAGU
The “RNAcompete 7-mer binding Z-score” value of the first is lower: -0.506 for the first, 1.79 for the second.

Compared with AGGAAGA, AGGAAGU is lower in “RNAcompete 7-mer binding Z-score” value: 1.7 for the first, 1.06 for the second.

Going from AGGAAGG to UGGAAGG, the “RNAcompete 7-mer binding Z-score” value falls from 4.31 to 4.12.

First: CGGAAGG
Second: AUACUAG
The “RNAcompete 7-mer binding Z-score” value of the first is higher: 2.53 for the first, -0.337 for the second.

Going from AACCAUC to CUAGCUG, the “RNAcompete 7-mer binding Z-score” value rises from -0.763 to -0.386.

First: CGGUGAG
Second: CGUUGAG
The “RNAcompete 7-mer binding Z-score” value of the first is higher: 1.42 for the first, -0.0512 for the second.

Compared with GGGUGAA, GGUUGAG is lower in “RNAcompete 7-mer binding Z-score” value: 3.87 for the first, 3.3 for the second.

Going from GGGUGAU to AGGUGAU, the “RNAcompete 7-mer binding Z-score” value falls from 3.22 to 1.8.

First: UGGUGAA
Second: UGUUGAG
The “RNAcompete 7-mer binding Z-score” value of the first is higher: 1.71 for the first, 0.716 for the second.

First: UGGUGAU
Second: GGGUGAG
The “RNAcompete 7-mer binding Z-score” value of the first is lower: 1.2 for the first, 4.36 for the second.

Compared with GGGUGAC, CGGUGAA is lower in “RNAcompete 7-mer binding Z-score” value: 3.04 for the first, 0.595 for the second.

Compared with GAAACGU, GACAGCC is lower in “RNAcompete 7-mer binding Z-score” value: -0.00246 for the first, -0.539 for the second.
